According to PubChem BioAssay (NCATS):
Where “and” joins values, the source holds several entries; their conditions need not be identical. Equal entries are not always repeated. Records with an inconclusive call do not appear. Calls of active or inactive are those of the source. The call rests on the fitted dose curve; in most records, active means well fitted curve in the direction sought with a large enough effect; inconclusive means small, poorly fitted or top-dose-only effect, or another doubt; inactive means no such curve, though single readings can be large; an effect the other way counts as inactive or inconclusive.

Columns and labels:
[1] = biological target: Cytochrome P450 3A7 (Homo sapiens) (UniProt P24462); experiment: Cytochrome P450 family 3 subfamily A member 7 (CYP3A7) small molecule antagonists: luciferase biochemical qHTS assay (AID 1963596); further: on the % scale 0 is the no-effect control and ±100 the full control effect; nearly all actives have a fitted effect of over 40% in size
Outline: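 Luminescence from luciferin released by CYP3A7 from a proluciferin substrate, read 20 min after detection reagent. Compound and enzyme-substrate mix sat 10 min before NADPH regeneration solution; reaction ran 1 h at room temperature.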

[2] = Viability qHTS for spleen associated tyrosine kinase inhibitor (SYKi) drug resistant MV4-11 cells (AID 1963824); further: nearly all actives have a fitted effect of over 35% in size; further: potency means the concentration at half of the fitted maximal effect
Outline: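 SYK-inhibitor-resistant MV4-11 AML cells were seeded at 500 per well onto compound and cultured 72 hours (37 °C, 5% CO2). CellTiter-Glo was then added, and after 10 min at room temperature, luminescence gave viability.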

[3] = Quantitative highthroughput screen to assess conditional lethalithy of NOMO1 cells grown in RPMI1640 with untreated serum (RPMI+s) (AID 1963876); further: nearly all actives have a fitted effect of over 35% in size; further: potency means the concentration at half of the fitted maximal effect;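 on Viability: 100% = DMSO wells and 0% = empty wells without cells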
Outline: (§1)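 Each medium arm—HPLM with 10% dialyzed FBS, or RPMI1640 with 5 mM glucose and 10% untreated or dialyzed FBS—was screened against an 11-point, 3-fold compound titration for 48 h at 37 °C, with CellTiter-Glo luminescence as endpoint.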

[4] = Quantitative highthroughput screen to assess conditional lethalithy of NOMO1 cells grown in RPMI1640 with dialyzed fetal bovine serum (RPMI+ds) (AID 1963877); further: nearly all actives have a fitted effect of over 30% in size; further: potency means the concentration at half of the fitted maximal effect;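 on Viability: series mostly up to about 46 µM; 100% = DMSO control wells and 0% = empty wells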
Outline: as §1

[5] = Quantitative highthroughput screen to assess conditional lethalithy of NOMO1 cells grown in Human Plasma-Like Medium with dialyzed fetal bovine serum (HPLM+ds) (AID 1963878); further: nearly all actives have a fitted effect of over 35% in size; further: potency means the concentration at half of the fitted maximal effect;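 on Viability: 100% = DMSO wells and 0% = empty wells on each plate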
Outline: as §1

[6] = Quantitative highthroughput screen to assess conditional lethalithy of P12 Ichikawa cells grown in Human Plasma-Like Medium with dialyzed fetal bovine serum (HPLM+ds) (AID 1963879); conditions: Potency: viability; further: nearly all actives have a fitted effect of over 35% in size; further: potency means the concentration at half of the fitted maximal effect; on Viability: series mostly up to about 46 µM
Outline: as §1

[7] = Quantitative highthroughput screen to assess conditional lethalithy of P12 Ichikawa cells grown in RPMI1640 with dialyzed fetal bovine serum (RPMI+ds) (AID 1963880); conditions: Potency: P12-Ichikawa viability; further: nearly all actives have a fitted effect of over 35% in size; further: potency means the concentration at half of the fitted maximal effect;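 on Viability: 100% = DMSO wells and 0% = empty wells on each plate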
Outline: as §1

[8] = Quantitative highthroughput screen to assess conditional lethalithy of P12 Ichikawa cells grown in RPMI1640 with untreated serum (RPMI+s) (AID 1963881); conditions: Potency: viability; further: nearly all actives have a fitted effect of over 35% in size; further: potency means the concentration at half of the fitted maximal effect;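 on Viability: series mostly up to about 46 µM; 100% = DMSO wells and 0% = empty wells without cells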
Outline: as §1

[9] = Quantitative highthroughput screen to assess conditional lethalithy of SEM cells grown in Human Plasma-Like Medium with dialyzed fetal bovine serum (HPLM+ds) (AID 1963882); further: nearly all actives have a fitted effect of over 35% in size; further: potency means the concentration at half of the fitted maximal effect; on Viability: series mostly up to about 46 µM
Outline: as §1

[10] = Quantitative highthroughput screen to assess conditional lethalithy of SEM cells grown in RPMI1640 with unreated serum (RPMI+s) (AID 1963883); further: nearly all actives have a fitted effect of over 35% in size; further: potency means the concentration at half of the fitted maximal effect;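 on Viability: 100% = DMSO wells and 0% = empty wells without cells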
Outline: as §1

[11] = Quantitative highthroughput screen to assess conditional lethalithy of SEM cells grown in RPMI1640 with dialyzed fetal bovine serum (RPMI+ds) (AID 1963884); further: nearly all actives have a fitted effect of over 35% in size; further: potency means the concentration at half of the fitted maximal effect;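 on Viability: series mostly up to about 46 µM; 100% = DMSO control wells and 0% = empty wells without cells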
Outline: as §1

[12] = Cellular viability qHTS for adrenocortical cancer (ACC) cell line NCI-H295R (AID 1963990); further: nearly all actives have a fitted effect of over 60% in size; further: potency means the concentration at half of the fitted maximal effect;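 on activity change, negative = viability loss: 0% = DMSO only wells and -100% = full killing with cytotoxic reference compound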
Outline: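 Luminescent ATP read-out (CellTiter-Glo, 20 min RT) after 48 h drug exposure of NCI-H295R cells; a titration up to 46 uM final. Data normalized to doxorubicin (100% inhibition) and DMSO (0%); 4-parameter fit gives IC50, max response.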

[13] = Cellular viability qHTS for adrenocortical cancer (ACC) cell line SW-13 (AID 1963989); conditions: SW-13 ACC cells viability, CellTiter-Glo, 48 h; activity (max response): stronger effect = lower value; further: nearly all actives have a fitted effect of over 65% in size; further: potency means the concentration at half of the fitted maximal effect;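 on activity (max response): cells grown in serum-free medium with ITS supplement; on the % scale 0 is the no-effect control and ±100 the full control effect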
Outline: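 SW-13 cells in ITS-supplemented serum-free DMEM were plated overnight, then exposed for 48 h at 37C to compound titrations (up to 46 uM final). Viability was read by CellTiter-Glo luminescence; four-parameter logistic fits gave IC50 and efficacy.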

Cytochrome P450 3A7 (Homo sapiens), sequence (P24462 whole entry, looked up): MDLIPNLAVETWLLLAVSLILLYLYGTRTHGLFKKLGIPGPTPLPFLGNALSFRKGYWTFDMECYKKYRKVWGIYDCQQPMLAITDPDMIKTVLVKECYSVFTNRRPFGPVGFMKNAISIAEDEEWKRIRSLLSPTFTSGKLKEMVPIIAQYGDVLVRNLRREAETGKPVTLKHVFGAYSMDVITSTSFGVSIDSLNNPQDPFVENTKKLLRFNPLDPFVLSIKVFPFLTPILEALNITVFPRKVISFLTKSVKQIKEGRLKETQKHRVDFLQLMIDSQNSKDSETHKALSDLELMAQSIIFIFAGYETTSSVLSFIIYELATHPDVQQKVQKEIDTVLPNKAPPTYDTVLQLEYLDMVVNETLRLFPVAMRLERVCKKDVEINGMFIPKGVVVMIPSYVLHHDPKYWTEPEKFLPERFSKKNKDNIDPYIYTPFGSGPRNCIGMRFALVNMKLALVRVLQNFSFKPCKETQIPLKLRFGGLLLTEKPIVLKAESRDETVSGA

CC(CNS(=O)(=O)C(C)C)c1ccc(-c2ccc(C#N)cc2)cc1 (configuration not stated)
active: Potency [2] 2.59 µM
inactive: Potency [1]

CCN(CC)CCCC(C)Nc1nc(C)cc(Nc2ccc3nc(C)cc(N)c3c2)n1 (configuration not stated)
inactive: Potency [1] | Potency [3] | Potency [4] | Potency [5] | Potency [6] | Potency [7] | Potency [8] | Potency [9] | Potency [10] | Potency [11] | Potency [12]
active: Potency [2] 16.6 µM

CC(C)c1noc(N2CCC(COc3ccc(-c4ccc(S(C)(=O)=O)cc4)nc3)CC2)n1
active: Potency [2] 5.25 µM
inactive: Potency [1] | Potency [3] | Potency [4] | Potency [5] | Potency [6] | Potency [7] | Potency [8] | Potency [9] | activity (max response) [13] -1.34% | Potency [12]

CCN(CCO)CCCC(C)Nc1ccnc2cc(Cl)ccc12 (configuration not stated)
inactive: activity change, negative = inhibition [1] 10.6% [at 4.83 µM] | viability, % of control [2] 88.8% [at 4.97 µM] | activity (max response) [13] 4.84% and 9.37% | activity change, negative = viability loss [12] 1.42% [at 3.81 µM] and 0.71% [at 3.81 µM]
active: Potency [3] 10.5 µM | Potency [6] 4.18 µM | Potency [7] 2.64 µM | Potency [8] 10.5 µM

COC(=O)c1ccc2c(C(=Nc3ccc(N(C)C(=O)CN4CCN(C)CC4)cc3)c3ccccc3)c(O)[nH]c2c1
active: Potency [2] 58 nM and 66.1 nM | Potency [13] 7.08 µM | Potency [12] 10 µM
inactive: Potency [1] | Potency [3] | Potency [4] | Potency [5] | Potency [6] | Potency [7] | Potency [8]

CCCN[C@H]1CCc2nc(N)sc2C1
active: Potency [2] 4.17 µM
inactive: Potency [1] | Potency [3] | Potency [4] | Potency [5] | Potency [6] | Potency [8] | Potency [9] | Potency [10] | activity (max response) [13] -1.3% and 3.21% | Potency [12]

C1Cc2[nH]nc(-c3nn[nH]n3)c2C1
inactive: Potency [1] | Potency [2] | Potency [3] | Potency [4] | Potency [5] | Potency [6] | Potency [7] | Potency [8] | Potency [9] | Potency [10] | Potency [11] | activity (max response) [13] 1.5%

Cn1c2ccc(NC(=O)c3ccccc3)cc2c(=O)n2nc(C(=O)O)cc12
inactive: Potency [1] | Potency [2]

O=C(O)CNC(=O)c1ccccc1I
inactive: Potency [1] | Potency [2]

NC(=O)c1ccccc1O
inactive: Potency [1] | Potency [2]

COc1ccc(CC2c3cc(OC)c(OC)cc3CC[N+]2(C)CCC(=O)OCCCCCOC(=O)CC[N+]2(C)CCc3cc(OC)c(OC)cc3C2Cc2ccc(OC)c(OC)c2)cc1OC (configuration not stated)
active: Potency [2] 18.6 µM | Potency [3] 3.68 µM | Potency [4] 4.63 µM
inactive: Potency [1] | viability [7] 106% [at 5.15 µM] | viability [8] 89.9% [at 5.15 µM] | activity (max response) [13] -11.7%

COC(=O)Nc1nc2ccc(C(=O)c3ccccc3)cc2[nH]1
active: Potency [2] 596 nM and 372 nM | Potency [3] 3.32 µM | Potency [7] 1.87 µM | Potency [8] 0.332 µM | Potency [13] 130 nM and 316 nM | Potency [12] 103 nM and 141 nM
inactive: Potency [1]

N[C@@H](C(=O)N[C@@H]1C(=O)N2C(C(=O)O)=C(Cl)CS[C@H]12)c1ccccc1
inactive: activity change, negative = inhibition [1] -8.83% [at 11.5 µM] | Potency [3] | Potency [4] | Potency [5] | Potency [6] | Potency [7] | Potency [8] | Potency [9] | Potency [10] | Potency [11] | activity (max response) [13] 7.53% | activity change, negative = viability loss [12] -18.4% [at 9.17 µM]
active: Potency [2] 0.686 µM

O=C(O)c1cccnc1
active: Potency [3] 8.33 µM | Potency [4] 5.26 µM | Potency [5] 3.72 µM | Potency [7] 10.5 µM | Potency [9] 1.18 µM | Potency [10] 2.96 µM | Potency [11] 2.96 µM
inactive: Potency [1] | Potency [2] | activity (max response) [13] -4.23% and 5.29% | Potency [12]

CN(C)C/C=C/C(=O)Nc1ccc(C(=O)Nc2cccc(Nc3ncc(Cl)c(-c4c[nH]c5ccccc45)n3)c2)cc1
inactive: Potency [1]
active: Potency [2] 10.3 nM and 18.6 nM | Potency [3] 0.331 µM | Potency [4] 0.263 µM | Potency [5] 0.263 µM | Potency [6] 0.331 µM | Potency [7] 0.331 µM | Potency [8] 0.331 µM | Potency [9] 0.209 µM | Potency [10] 0.186 µM | Potency [11] 0.166 µM | Potency [13] 0.282 µM

COc1cccc2c1CCCC2CCCN1CCN(C2CCCCC2)CC1 (configuration not stated)
inactive: Potency [1]
active: Potency [2] 10.5 µM | Potency [3] 20.9 µM | Potency [7] 18.7 µM | Potency [13] 22.4 µM

CC1COc2c(N3CCN(C)CC3)c(F)cc3c(=O)c(C(=O)O)cn1c23 (configuration not stated)
inactive: Potency [1] | Potency [5] | Potency [6] | Potency [7] | Potency [8] | Potency [9] | Potency [11] | activity (max response) [13] 4.41% and 9.62% | Potency [12]
active: Potency [2] 8.41 µM
